# Data published in ChEMBL document CHEMBL3433997, “St. Jude Leishmania screening dataset” (2016).
# Key:
# Assay type in all cases: functional
# [1] = target: Solute carrier family 2, facilitated glucose transporter member 1 (Homo sapiens) (UniProt P11166); assay: ST_JUDE_LEISH: Cytotoxicity at 2uM final concentration against transgenic Leishmania Mexicana promastigotes LmGLUT1 that are glucose transport deficient and complemented with the human glucose transporter GLUT1. Activity is measured by DNA content using SYBR green in vitro
# [2] = target: Hexose transporter 1 (Plasmodium falciparum) (UniProt O97467); assay: ST_JUDE_LEISH: Cytotoxicity at 2uM final concentration against transgenic Leishmania Mexicana promastigotes LmPfHT that are glucose transport deficient and complemented with the Plasmodium falciparum hexose transporter. Activity is measured by DNA content using SYBR green in vitro
# [3] = target: Glucose transporter (Leishmania mexicana) (UniProt O61059); assay: ST_JUDE_LEISH: Cytotoxicity at 2uM final concentration against transgenic Leishmania Mexicana promastigotes LmGT2 that are glucose transport deficient and complemented with the L. Mexicana glucose transporter 2. Activity is measured by DNA content using SYBR green in vitro
# Solute carrier family 2, facilitated glucose transporter member 1 (Homo sapiens), sequence (P11166 whole entry): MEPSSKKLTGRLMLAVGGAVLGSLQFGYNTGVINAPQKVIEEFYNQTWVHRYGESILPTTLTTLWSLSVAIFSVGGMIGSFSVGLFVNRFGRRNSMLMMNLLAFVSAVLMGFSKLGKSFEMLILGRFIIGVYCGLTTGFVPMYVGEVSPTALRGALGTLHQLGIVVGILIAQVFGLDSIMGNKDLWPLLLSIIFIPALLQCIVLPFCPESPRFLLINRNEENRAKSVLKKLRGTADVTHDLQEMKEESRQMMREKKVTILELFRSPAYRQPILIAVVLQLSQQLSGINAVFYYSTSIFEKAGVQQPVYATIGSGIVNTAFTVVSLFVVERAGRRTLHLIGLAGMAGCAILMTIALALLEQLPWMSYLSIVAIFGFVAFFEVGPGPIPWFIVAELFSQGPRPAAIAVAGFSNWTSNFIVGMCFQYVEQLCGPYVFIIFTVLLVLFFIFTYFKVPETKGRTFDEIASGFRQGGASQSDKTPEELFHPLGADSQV
compound,measurement,setting,value
O=C(NCCCCN1CCC(c2ccc(Br)cc2)CC1)c1ccc(NC(=O)c2ccc(Cl)cc2)cc1,inhibition,[1],-0.29%
same,inhibition,[2],0.2%
same,inhibition,[3],-1.89%
CC(=NNC(S)=NC(c1ccccc1)c1ccccc1)c1ccccn1,inhibition,[1],61%
same,inhibition,[2],58.8%
same,inhibition,[3],32%
CN1CCc2cc(CN3CC4(C)CC3CC(C)(C)C4)c(O)cc2C(c2ccccc2)C1 (configuration not stated),inhibition,[1],0.04%
same,inhibition,[2],-0.55%
same,inhibition,[3],-0.09%
CN1CCc2cc(O)c(NS(=O)(=O)c3ccc(-c4ccc(Cl)cc4)cc3)cc2CC1,inhibition,[1],12.4%
same,inhibition,[2],9.38%
same,inhibition,[3],9.99%
CCc1c(CCNCC/C=C/CCNCCc2ccc(OC)c(OC)c2CC)ccc(OC)c1OC,inhibition,[1],0.84%
same,inhibition,[2],1.33%
same,inhibition,[3],-1.26%
CCCCN(CCCC)C(=N)c1cccc2c1CCCC2,inhibition,[1],2.36%
same,inhibition,[2],3.35%
same,inhibition,[3],2.45%
COc1cccc(C(=O)Nc2ccc(Oc3ccc(Cl)cc3)cc2)c1,inhibition,[1],-1.17%
same,inhibition,[2],-0.22%
same,inhibition,[3],-1.01%
O=S(=O)(c1ccccc1)C1CC1,inhibition,[1],1.39%
same,inhibition,[2],0.38%
same,inhibition,[3],-0.5%
O=C(NC1CCCCN(Cc2ccccc2O)C1)c1cccc(Cl)c1 (configuration not stated),inhibition,[1],1.27%
same,inhibition,[2],1.65%
same,inhibition,[3],-1.89%
COc1ccc2ccccc2c1C=NN=c1cc[nH]c2ccc(F)cc12,inhibition,[1],3.72%
same,inhibition,[2],2.24%
same,inhibition,[3],7.98%
CCOc1cc2ncnc(Nc3ccc(OCc4c(Cl)cccc4Cl)c(OC)c3)c2cc1OCC,inhibition,[1],4.01%
same,inhibition,[2],4.16%
same,inhibition,[3],3.54%
c1ccc2c(NCCCCCCCCCNc3ccnc4ccccc34)ccnc2c1,inhibition,[1],-0.85%
same,inhibition,[2],4.91%
same,inhibition,[3],8.19%
COc1ccc(C(=O)Nc2cc(Br)c3c(c2)CNCC3)cc1C(F)(F)F,inhibition,[1],4.52%
same,inhibition,[2],1.74%
same,inhibition,[3],1.37%
CCOC(=O)c1cccc(NC(=N)Nc2nc(C)cc(NCCc3ccccc3)n2)c1,inhibition,[1],7.04%
same,inhibition,[2],7.16%
same,inhibition,[3],5.39%
